NS1 function inh: qHTS Assay for Inhibitors of Influenza NS1 Protein Function | Potency, µM (top dose mostly 46.1 µM), for inactives: at the top dose activity, positive = more growth | hit rate 0.4% among 270,000 | AID 2326, 2010; calls by dose curve; also: potency is read from the fitted curve at half-maximal effect; actives are rising curves; nearly all actives have a fitted effect of over 50% in size
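Read-out: OD600 growth recovery of NS1-expressing budding yeast. Cells grown overnight at 30C in -URA glucose medium, washed, resuspended and diluted 1:100 in 2% galactose assay medium, pH 6.0. Same strain lacking NS1 served as positive control.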
Shiga inhibitor: A qHTS for Small Molecule Inhibitors of Shiga Toxin. AID 2315, 2010. Vero cells, Shiga toxin protein synthesis inhibition reporter. hit rate 9.2% among 290,000. inhibition, % at 38.7 µM; in the data active = inhibition mostly above about 28%, no sharp cut-off; inactive = mostly below about 43%; also: 0% is about no effect
Pf growth 96h: Primary qHTS for delayed death inhibitors of the malarial parasite plastid, 96 hour incubation. P. falciparum luciferase reporter growth, 96 h. Potency, µM (series often up to 28.7 µM), without a hit: at the highest dose activity change, negative = inhibition, actives largely listed as inhibitors. hit rate 6.9% among 320,000. AID 504834, 2011; also: potency is read from the fitted curve at half-maximal effect; % is scaled to controls: 0 for no effect and ±100 for the full control effect
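Compounds incubated with erythrocytes infected by luciferase-expressing P. falciparum (2% hematocrit, 0.05% parasitemia final) for 96 hours, 37 C in 5% CO2. Growth inhibition scored as decreased luciferase luminescence.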
Pf growth 48h: Primary qHTS for delayed death inhibitors of the malarial parasite plastid, 48 hour incubation; P. falciparum luciferase growth in erythrocytes, 48 h; Potency, µM (titrated, usually from 28.7 µM), without a hit: at the top dose activity change, negative = inhibition, usual class: inhibitors; hit rate 5.9% among 310,000; also: potency is read from the fitted curve at half-maximal effect; % is scaled to controls: 0 for no effect and ±100 for the full control effect
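Luminescence readout; reporter = integrated firefly luciferase in P. falciparum. RBC culture at 2% hematocrit, 0.1% parasitemia final, 37 C/5% CO2; decreased signal taken as growth inhibition.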
Cycloheximide cs: Cycloheximide Counterscreen for Small Molecule Inhibitors of Shiga Toxin; cell reporter, cycloheximide protein synthesis inhibition counterscreen; max response, %; hit rate 12% among 300,000; AID 2314, 2010; in the data active = max response mostly above about 13%, no sharp cut-off; inactive = mostly below about 14%; also: read at 38.3 µM for the half of the compounds with a filed dose; 0% is about no effect
* = called active by the depositor; ! = not confirmed by another sample. Shown are actives, neighbours in structure and some others; about 21% of the full set was active somewhere. Unless noted, calls follow the shape of the dose curve; as a rule, active = well fitted inhibition curve with a large enough effect; inconclusive = small, poorly fitted or top-dose-only effect, or another doubt; inactive = no such curve, though single readings can be large or run the other way.

For Cc1ccccc1C(=O)NC(CC(C)C)C(=O)OCc1cc(=O)n2cc(Br)ccc2n1 (stereo not given) the results were NS1 function inh -41%, Shiga inhibitor 36*, Pf growth 96h 94%, Pf growth 48h 139% and Cycloheximide cs 28*.
For COC(=O)c1[nH]c2cccc(C)c2c1NC(=O)CN1CCN(c2ccccc2OC)CC1 the results were NS1 function inh -54%, Shiga inhibitor -7, Pf growth 96h -24%, Pf growth 48h inconclusive and Cycloheximide cs -5.
For Cc1ccc(C(=O)C2=C(O)C(=O)N(c3ncccn3)C2c2ccccc2F)o1 (stereo not given) the results were NS1 function inh 5%, Shiga inhibitor -8, Pf growth 96h 48%, Pf growth 48h 0% and Cycloheximide cs 6.
COc1ccc(C(=S)N2CCOCC2)cc1OC(=O)c1ccc(C)cc1 was read as NS1 function inh -32%, Shiga inhibitor -10, Pf growth 96h 2.9µM*, Pf growth 48h -18% and Cycloheximide cs -5.
`COc1cc(C2C(C#N)=C(N)Oc3n[nH]c(C)c32)ccc1OC(=O)c1ccccc1` (stereo not given) gave NS1 function inh 20%, Shiga inhibitor -11, Pf growth 96h 17µM*, Pf growth 48h 3% and Cycloheximide cs -4.
COc1ccc(/C=N/N=C(\N)c2nonc2N)cc1 was read as Shiga inhibitor 44*, Pf growth 96h 1.3µM*, Pf growth 48h inactive and Cycloheximide cs 15.
Screening COc1cc(OC)cc(-c2nc3cc(C)ccc3o2)c1 returned NS1 function inh -33%, Shiga inhibitor 104*, Pf growth 96h 12%, Pf growth 48h 173% and Cycloheximide cs 58*.
`CN1CCN(c2nc(-c3ccc(Cl)cc3)cc(=O)[nH]2)CC1` gave NS1 function inh 0%, Shiga inhibitor -1, Pf growth 96h inconclusive, Pf growth 48h -5% and Cycloheximide cs -3.
`CCc1ccccc1NC(=O)N1CCc2ccccc2C1` gave NS1 function inh -13%, Shiga inhibitor 13, Pf growth 96h 62%, Pf growth 48h -2% and Cycloheximide cs 15.
CCn1ccnc1CN(C)Cc1nc(CCC(C)C)no1 was read as NS1 function inh 0%, Shiga inhibitor 37, Pf growth 96h inconclusive, Pf growth 48h -13% and Cycloheximide cs 23.
Screening COc1ccccc1N1CCN(Cc2cccc(OC)c2O)CC1 returned NS1 function inh -2%, Shiga inhibitor 1, Pf growth 96h inconclusive, Pf growth 48h 7.4µM* and Cycloheximide cs 0.
For CCn1c(COC(=O)CNC(=O)c2cc(OC)c(OC)c(OC)c2)nc2cc(S(=O)(=O)N(C)C)ccc21 the results were Pf growth 96h 3% and Pf growth 48h -1%.
Screening Cc1ccc(/C=C/C(=O)O)cc1S(=O)(=O)N(CCO)CCO returned NS1 function inh 28%, Shiga inhibitor 4, Pf growth 96h 9.3µM*, Pf growth 48h -12% and Cycloheximide cs 0.
`COc1ccc([C@H]2CC(=O)C=C(c3cccc(Cl)c3)C2)cc1` gave Pf growth 96h inconclusive and Pf growth 48h 4%.
`Cc1ccc(C(=O)NC(=S)Nc2cc(-c3nc4ccccc4s3)ccc2C)cc1` gave NS1 function inh 15%, Shiga inhibitor 117*, Pf growth 96h inconclusive, Pf growth 48h 83% and Cycloheximide cs 65*.
For O=C(Nc1ccc(Cl)cc1Cl)c1ccc2c(=O)n3c(nc2c1)CCC3 the results were Pf growth 96h 84% and Pf growth 48h 57%.
Cc1ccc(SC[C@H](CC(C)C)N2CCN(CCc3ccccc3)CCC2=O)cc1 was read as NS1 function inh -37%, Shiga inhibitor 43*, Pf growth 96h inconclusive, Pf growth 48h inconclusive and Cycloheximide cs 52*.
Screening Cc1ccc(N2C(=O)c3ccccc3NC2C(C)Cc2ccc3c(c2)OCO3)cc1 (stereo not given) returned NS1 function inh 27%, Shiga inhibitor 48*, Pf growth 96h inconclusive, Pf growth 48h inconclusive and Cycloheximide cs 18*.
For Cc1ccc(NC(=O)NCCc2ccc(S(N)(=O)=O)cc2)cc1 the results were NS1 function inh -1%, Shiga inhibitor -19, Pf growth 96h inconclusive, Pf growth 48h -5% and Cycloheximide cs -3.
`CCN(CC)c1ccc(S(=O)(=O)N2CCOCC2)cc1NC(=O)COC(=O)/C=C/c1ccc(C)o1` gave Pf growth 96h -6% and Pf growth 48h inconclusive.
COc1ccccc1N1CCN(C(=O)C(=O)c2c[nH]c3ccccc23)CC1 was read as NS1 function inh -19%, Shiga inhibitor -8, Pf growth 96h 6%, Pf growth 48h -9% and Cycloheximide cs 10.
Screening NC(=O)c1ccc[n+](Cc2ccc(-c3ccccc3)cc2)c1 returned NS1 function inh 2%, Shiga inhibitor -2, Pf growth 96h 7.4µM* and Cycloheximide cs -3.
Screening CC(=O)c1ccc(N2CCN(S(=O)(=O)c3ccc4c(c3)NC(=O)CC(=O)N4)CC2)cc1 returned NS1 function inh -12%, Shiga inhibitor 55*, Pf growth 96h inconclusive, Pf growth 48h 27% and Cycloheximide cs 24*.
Screening Fc1cccc(CSc2nnc3c(n2)[nH]c2ccccc23)c1 returned NS1 function inh -4%, Shiga inhibitor 44, Pf growth 96h inconclusive, Pf growth 48h inconclusive and Cycloheximide cs 19*.
CC1=C[C@@H](O)CC(C)(C)[C@@H]1/C=C/C(C)=C/C=C/C(C)=C/C=C/C=C(C)/C=C/C=C(C)/C=C/C1=C(C)C[C@H](O)CC1(C)C was read as Pf growth 96h 4.3µM* and Pf growth 48h inconclusive.
CS(=O)(=O)Cc1cccc(C(=O)NN(c2ccccc2)c2ccccc2)c1 was read as NS1 function inh -7%, Shiga inhibitor 7, Pf growth 96h 1%, Pf growth 48h -12% and Cycloheximide cs -4.
For Cc1ccc(NC(=O)CNCc2ccccc2Cl)cc1S(=O)(=O)N(C)C the results were NS1 function inh 1%, Shiga inhibitor 58*, Pf growth 96h inconclusive and Cycloheximide cs 40*.
COc1ccc(C(=O)NC(=S)Nc2cc3oc4ccccc4c3cc2OC)cc1 was read as NS1 function inh 22%, Shiga inhibitor 9, Pf growth 96h 47%, Pf growth 48h 7% and Cycloheximide cs 5.
Screening COc1ccccc1CCNCc1cc2c(cc1[N+](=O)[O-])OCO2 returned NS1 function inh 10%, Shiga inhibitor -7, Pf growth 96h 31%, Pf growth 48h 4% and Cycloheximide cs -4.
`O=S(=O)(c1cccc2cccnc12)N1CCN(c2ccc(F)cc2)CC1` gave NS1 function inh -11%, Shiga inhibitor -6, Pf growth 96h 15µM*, Pf growth 48h -7% and Cycloheximide cs -2.
`COc1ccc(-c2cc(=O)c(C(=O)c3ccc(C)cc3)n[nH]2)cc1` gave Shiga inhibitor 22, Pf growth 96h 6%, Pf growth 48h inactive and Cycloheximide cs 5.
`CN(C)c1ccc(N=Nc2ccccc2C(=O)OCC(=O)Nc2ccccc2C(F)(F)F)cc1` gave NS1 function inh inconclusive, Shiga inhibitor 56*, Pf growth 96h 9.3µM*, Pf growth 48h inconclusive and Cycloheximide cs 37*.
